Compound activity as filed in PubChem BioAssay.
A selection: hits, their analogues and other compounds. The true share with any hit is near 3.8%.
GDH-TPI counter-1 – inhibits GDH-TPI coupling enzymes, artifact for Mtb FBA screen | GDH-TPI coupled enzyme counterscreen, NADH absorbance | inhibition, % at 4.8 µM | 1.2% of 360,000 active | AID 588335; in the data active means inhibition above about 30%
Mtb hypoxia inh – inhibitors of hypoxia-regulated fluorescent reporter in Mycobacterium tuberculosis; M. tuberculosis hypoxia-regulated fluorescent reporter, fluorescence; 0.1% of 300,000 active; fluorescence inhibition, % (concentration not given with the values); in the data active means fluorescence inhibition mostly above about 23%, no sharp cut-off; inactive means mostly below about 17%
PrPC TRFRET – reduces human prion protein on the cell surface | P04156 | cell surface PrPC, TR-FRET read-out | inhibition, % at 13.8 µM | 0.43% of 370,000 active | AID 720596; in the data active means inhibition above about 24%
FBA Mtb inh – Mtb fructose-bisphosphate aldolase inhibition; AID 588726; 2.3% of 360,000 active; P9WQA3; inhibition, % at 1 µM; purified M. tuberculosis FBA, fluorescence read-out
Target sequence (P9WQA3 whole entry, looked up): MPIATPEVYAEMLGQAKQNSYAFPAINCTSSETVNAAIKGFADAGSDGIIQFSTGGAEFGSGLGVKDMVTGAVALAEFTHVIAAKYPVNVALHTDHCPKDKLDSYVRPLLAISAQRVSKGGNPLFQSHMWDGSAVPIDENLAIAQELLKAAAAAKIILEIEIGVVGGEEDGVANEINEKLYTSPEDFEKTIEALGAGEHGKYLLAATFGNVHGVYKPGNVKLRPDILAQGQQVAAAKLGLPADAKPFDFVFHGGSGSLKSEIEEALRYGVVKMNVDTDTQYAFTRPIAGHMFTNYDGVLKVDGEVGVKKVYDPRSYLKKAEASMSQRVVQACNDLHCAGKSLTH
PrP 5UTR inh – suppresses PrP 5' UTR mRNA reporter expression | cell-based PrP 5' UTR mRNA reporter, plate reader | inhibition, % (no concentration beside the values) | 0.35% of 340,000 active | AID 488862; in the data active means inhibition above about 52%
Yp Topo-I inh – inhibitors of Yersinia pestis topoisomerase I; Y. pestis Topo-I cleavage product accumulation, plate reader; activity, % at 10 µM; 0.064% of 360,000 active; AID 504884; in the data active means activity above about 50%, passing the limit was not always enough
Mtb FBA inh conf – confirmation of M. tuberculosis fructose-bisphosphate aldolase inhibitors | 78% of 5,600 active | inhibition, % at 1 µM | shares compounds with FBA Mtb inh | AID 651616 | purified M. tuberculosis FBA, fluorescence read-out
GDH-TPI counter-2 – inhibits GDH-TPI coupling enzymes, flagging Mtb FBA hits. shares compounds with FBA Mtb inh. GDH-TPI coupled enzyme counterscreen, fluorescence. inhibition, % at 1 µM. 81% of 5,600 active. AID 652141; in the data active means inhibition above about 10%
Hits are given with their value; n = inactive; x = no result given; + = active, no number. Unless noted, no stated cut-off is given here; in the data, active means inhibition above about 27%; inactive means the rest.

SMILES	GDH-TPI counter-1	Mtb hypoxia inh	PrPC TRFRET	FBA Mtb inh	PrP 5UTR inh	Yp Topo-I inh	Mtb FBA inh conf	GDH-TPI counter-2
CCC(c1nnc(SCC(=O)NC2CCCCC2)n1Cc1ccccc1)N(C)C (stereo unspecified)	n	n	n	43	n	n	+	153
CCC(=O)NC(C)c1cc(Cl)c2ccccc2c1O (stereo unspecified)	n	n	n	n	n	n	x	x
CCC(=O)Nc1nc2ccc(NC(C)=O)cc2s1	n	n	n	n	n	n	x	x
COc1cccc(C=NNc2cc(C)nc(-c3ccccc3O)n2)c1O	x	n	x	x	x	x	x	x
CCN1CCCC1CNC(=O)c1[nH]c2ccc(OC)cc2c1C (stereo unspecified)	n	n	n	45	n	n	+	+
CCc1nc(N2CCCC2)c(C#N)c2c1CCCC2	n	n	n	n	n	n	x	x
COc1c(Cl)cc(Cl)cc1C=Nn1cnnc1	x	n	x	x	x	x	x	x
COc1ccccc1-c1nc(C#N)c(N2CCc3ccccc3C2)o1	n	n	n	106	n	n	n	n
COc1cc(-c2nc3ccccn3c2NCc2ccccc2)ccc1SC1CCCCC1	n	n	x	45	n	n	84	52
N#Cc1c(N(CCO)CCO)nc(N)c2c(N)nc3c(c12)CC(=O)N3CC1CCCO1 (stereo unspecified)	n	n	n	36.7	n	n	171.3	151.9
CN(CCC#N)c1ccc(C=C(C#N)c2cccc(C(F)(F)F)c2)cc1	x	x	x	n	x	x	x	x
COc1ccc2cc(-c3cc(C(=O)OCC(=O)NC4CCS(=O)(=O)C4)c4ccccc4n3)ccc2c1 (stereo unspecified)	n	n	n	28	n	n	122	96
CC1(C)Cc2c(cnn2-c2ccccc2)C(=O)C1=NNC(=O)c1ccccc1O	x	n	x	x	x	x	x	x
Cc1ccc2ccc3cccc4ccc1c2c34	n	n	n	n	n	n	x	x
N#Cc1c2c(c(NCc3ccco3)n3c1nc1ccccc13)CCC2	n	x	n	90.1	n	n	+	+
Cc1ccc(NS(=O)(=O)c2cc(-c3cc(C)no3)ccc2C(C)C)nc1	n	n	n	37	n	n	29	24
CC1(c2ccc3ccccc3c2)NC(=O)N(CC(=O)N2CCC(C(N)=O)CC2)C1=O (stereo unspecified)	n	n	n	54	n	n	96	63
Cn1c(=O)[nH]c(=O)c2c1nc(NN=C/C(Br)=C/c1ccccc1)n2CCO	x	n	x	x	x	x	x	x
CC(C)CN1Cc2cc(-c3ccccc3)ccc2-n2nncc2C1	x	x	n	31	x	x	+	+
Cc1c(CC(=O)O)c(=O)oc2c(C)c(OCc3c(F)cccc3Cl)ccc12	n	n	n	44	x	n	76	67
Cn1cc(C(=O)NN=Cc2cc(Br)cs2)c2ccccc21	x	n	x	x	x	x	x	x
Cc1c(C)c2ccc(OCC(=O)N(C)C)c(C)c2oc1=O	n	x	n	79.2	n	n	148.3	124.8
O=C(COc1ccc2c3c(c(=O)oc2c1)CCC3)N1CCN(c2ccccc2)CC1	n	n	n	n	n	n	x	x
CCN1C(=NCc2ccccc2)NC(c2ccccc2)C(C(=O)OC)C1C (stereo unspecified)	x	n	x	x	x	x	x	x
CN(C(=O)Nc1ccc(Cl)c(Cl)c1)c1ccccc1C(=O)O	n	n	n	68	n	n	142	134
CCc1nnc(NS(=O)(=O)c2ccc(NC(=O)c3ccccc3O)cc2)s1	n	n	n	73	n	n	35	26
CCOC(=O)c1nc2ccccc2c(=O)[nH]1	n	n	n	n	n	n	x	x
CCCN1CCC(=O)N(C(CO)CC(C)C)CC1 (stereo unspecified)	x	n	x	x	x	x	x	x
OCCCNc1ncnc2sc(-c3ccccc3)cc12	n	x	n	30	n	n	55	45
CCCc1cc(=O)oc2cc(C)cc(OC(C)C(=O)NCc3cccnc3)c12 (stereo unspecified)	n	n	n	70	n	n	n	n
